Assay results published in PubChem BioAssay (NCI).
About 83,000 compounds went through this panel and 20% of them were active in at least one assay; those are over-represented in the sample as a whole.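 Percent growth is the endpoint: 0 to 100 indicates growth inhibition (40 means 60% inhibition), 0 means no net growth, and negative values indicate cell death.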 A number with no mark means an inactive call. Active and inactive are the calls of the source. How the source made its calls: active means growth percent below 10; inactive means the rest.

The compounds below were run on MOLT-4 leukemia (assay: NCI-60 one-dose screen, 48 h (100 = growth as untreated, 0 = no growth, -100 = all killed)). Settings: 10 µM unless noted.
Work on COC(=O)C(Cc1ccccc1)NS(=O)(=O)/N=C1\NC(=O)NC1=C(Cl)Cl (centres undefined) yielded a growth of 79.3%.
[Cl][Ru].c1ccc(-c2cccc(-c3ccccn3)n2)nc1.c1ccc(-c2ccnc3c2ccc2c(-c4ccccc4)ccnc23)cc1 was tested, and the growth was 41.4%.
For NS(=O)(=O)c1ccc(Nc2nc(Nc3ccccc3)nc(-n3nc(-c4ccccc4)cc3-c3ccccc3)n2)cc1, the growth was 4.14% (active).
Compound COc1ccccc1/C=C/C=N/NC1=NC2C(S1)N(C)C(=O)N2C (centres undefined) has a growth of 21%.
In the case of O=C(c1ccc(O)cc1)C1[C@H](c2ccc(Cl)cc2)[C@@H](c2ccccc2)NC12C(=O)Nc1ccc(Cl)cc12 (some centres undefined), the growth is reported as 10.3%.
In the case of CC(C)Sc1nc(Nc2ccc(S(N)(=O)=O)cc2)c(C#N)c(-c2ccc(F)cc2)n1, the growth is reported as 49.9%.
Work on Nc1cc(-c2c[nH]c3ccccc23)nc2cc(-c3c[nH]c4ccccc34)nn12 yielded a growth of 34%.
In the case of Cc1nc2cnc(N)c(C#Cc3cncc(C(=O)Nc4ccc(Cl)c(C(F)(F)F)c4)c3)c2nc1C, the growth is reported as 35.6%.
CCN1C(=S)N(CC)C2C1N=C(SC)N2/N=C/C=C/c1ccccc1[N+](=O)[O-] (centres undefined) gave a growth of 82.1%.
COc1ccc(/C=N/NC(=O)c2[nH]c3ccc(Br)cc3c2-c2ccccc2)o1 was tested, and the growth was 17%.
In the case of NS(=O)(=O)c1cccc(Nc2nc(SCC(=O)c3ccc([N+](=O)[O-])cc3)nc3ccccc23)c1, the growth is reported as -6.08% (active).
COc1cc(/C=C/C(=O)c2ccccc2)ccc1Oc1nc(NCCO)nc(N2CCOCC2)n1 was tested, and the growth was 71.3%.
In the case of COC1CCN(Cc2ccc3c(NNC(=O)c4cnccn4)nc4cc(F)ccc4n23)C1 (centres undefined), the growth is reported as 8.05% (active).
Compound CS(=O)(=O)Nc1ccc(-c2nn(-c3ccc(S(C)(=O)=O)cc3)cc2/C=C/C(=O)c2ccc(NC(=O)CO[N+](=O)[O-])cc2)cc1 has a growth of 107%.
In the case of O=C(Nc1nc2ccc(O)cc2s1)c1cccc(C(F)(F)F)c1, the growth is reported as 34.6%.
With c1ccc2c(NCCCn3ccnc3)c3oc4ccccc4c3nc2c1 the growth was -3.87% (active).
For CC(C)NC(=O)c1cc(-c2ccc(NC(=O)Nc3ccc(N4CCOCC4)c(C(F)(F)F)c3)cc2)nc2cccnc12, the growth was 18.7%.
For Cn1c(SCC(=O)c2cccs2)nc2ccccc2c1=O, the growth was 87%.
For CS(=O)(=O)c1ccc(-c2nc3ccccn3c2/C=N/Nc2nc(-c3ccc(Br)cc3)cs2)cc1, the growth was 94%.
Clc1ccc2c(NCCCn3ccnc3)c3oc4ccccc4c3nc2c1 was tested, and the growth was 13.3%.
CCN1C(=S)N(CC)C2C1NN=C1SC(c3ccccc3)=CC(=O)N12 (centres undefined) was tested, and the growth was 97.7%.
COc1ccc(-c2csc(N/N=C/c3c(-c4ccc(S(C)(=O)=O)cc4)nc4ccccn34)n2)cc1 gave a growth of 92.4%.
Compound CSCCC(C(=O)O)N1C(=O)/C(=C/c2ccc(O)c(O)c2)SC1=S (centres undefined) has a growth of 108%.
O=C1Nc2cc(Cl)ccc2/C1=C\c1ccc(OCc2ccc(Br)cc2F)cc1 gave a growth of 22.7%.
CN(C)CCCOc1c2ccc(Cl)cc2nc2c1oc1ccc(Cl)cc12 was tested, and the growth was 1.92% (active).
For O=C(N/N=C/c1ccc(Br)s1)c1[nH]c2ccc(Br)cc2c1-c1ccccc1, the growth was 14.2%.
Compound CC(=NNc1ncnc2ccccc12)c1ccc(S(C)(=O)=O)cc1 has a growth of 100%.
Compound O=C(N/N=C/c1ccco1)c1[nH]c2ccc(Br)cc2c1-c1ccccc1 has a growth of 15.8%.
Work on COc1ccc(NC2=CC(=O)C(C)=C(C)C2=O)cc1 yielded a growth of 75.6%.
Compound CN1C(=S)N(C)C2C1NN=C1SC(c3ccccc3)=CC(=O)N12 (centres undefined) has a growth of 89.8%.
CC1=C(C)C(=O)C(Nc2ccccc2)=C(Cl)C1=O gave a growth of 12.7%.
Work on C#Cc1nc(C2=C(C)/C(=N/OCc3ccccc3)CC2)cs1 yielded a growth of 60.7%.
COc1cc(/C=C/C(=O)c2ccc(C(F)(F)F)cc2)ccc1Oc1nc(NCCO)nc(N2CCOCC2)n1 was tested, and the growth was 3.51% (active).
Work on CN1C(=O)N(c2ccccc2)C2N=C(N/N=C/c3ccccc3)SC21 (centres undefined) yielded a growth of 25.5%.
COc1ccc(C(=O)c2cc(C(=O)/C=C/c3c(Cl)cccc3Cl)c3cc(C)ccn23)cc1 gave a growth of 96.4%.
For Cn1cc(-c2cc(N)n3nc(-c4cn(C)c5ccc(F)cc45)cc3n2)c2cc(F)ccc21, the growth was 3.58% (active).
In the case of CC(C)(C)Nc1nc2c(OCCc3ccccc3)cccn2c1-c1cccc(F)c1, the growth is reported as -0.489% (active).
Work on C=CCSc1ccc2c(c1)C(N1CCNCC1)=Nc1ccccc1O2 yielded a growth of 49.9% [8.25 µM].
COc1ccc(-c2nc3ccc(-c4nnc(SCC(=O)Nc5ccc(C(=O)/C=C/c6ccccc6)cc5)o4)cc3[nH]2)cc1OC gave a growth of 80.5%.
